From PubChem BioAssay (NCATS) come the findings set out here.

A short description of assay [1]: Primary qHTS for small molecule stabilizers of the endoplasmic reticulum resident proteome: Secreted ER Calcium Modulated Protein (SERCaMP) assay (AID 1508630). The essentials:
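The SH-SY5Y reporter protocol was run at 3 concentrations up to 38.3 uM (primary) or 11 concentrations (follow-up): 16 h compound, 100 nM thapsigargin for 4 h, then extracellular luciferase luminescence.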
Background: qHTS replaces the single test concentration by a dilution series.

The target of assay [2] is Cytochrome P450 2D6 (Homo sapiens) (UniProt P10635). The assay can be described thus: Cytochrome P450 family 2 subfamily D member 6 (CYP2D6) small molecule antagonists: luciferase biochemical (cell-free) qHTS assay (AID 1645840; active means well fitted curve in the direction sought with a large enough effect in the repeat runs; an effect the other way counts as inactive or inconclusive; further: nearly all actives have a fitted effect of over 55% in size; further: potency means the concentration at half of the fitted maximal effect). The essentials:
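P450-Glo CYP2D6 system: proluciferin substrate converted by enzyme to luciferin, read by luminescence proportional to activity. Enzyme-substrate mix with compound 10 min at room temperature, then NADPH regeneration 1 h before detection reagent.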

The target in assay [3] is N-terminal Xaa-Pro-Lys N-methyltransferase 1 (Homo sapiens) (UniProt Q9BV86). The assay can be described thus: Confirmatory qHTS for Inhibitors of N-terminal methyltransferase 1 (NTMT1): MTaseGlo Assay (AID 1645874).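 Further: luminescence from SAH made as NTMT1 methylates SPKRIA peptide using SAM; nearly all actives have a fitted effect of over 65% in size.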 The essentials:
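MTase-Glo luminescence measured SAH formed by 125 nM NTMT1 from 100 uM SAM and 1 uM SPKRIA peptide over 30 min at room temperature, following 15 min compound preincubation. Percent inhibition against no-enzyme and DMSO controls gave 4-parameter Hill fits.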

Assay [4] in a line: Primary qHTS for inhibitors of nuclear receptor binding SET domain protein 2 (NSD2) in an isogenic RCH-ACV NSD2 p.E1099K mutant (9B) (AID 1645876). Further: nearly all actives have a fitted effect of over 70% in size. Further: potency means the concentration at half of the fitted maximal effect.
A short description of assay [5]: Primary qHTS for inhibitors of nuclear receptor binding SET domain protein 2 (NSD2) in an RCH-ACV wild type WT cells (2C) (AID 1645877). Further: nearly all actives have a fitted effect of over 70% in size. Further: potency means the concentration at half of the fitted maximal effect.
Assay [6] is described as follows: NCATS anti-infectives library activity on HEK293 viability as a counter-qHTS vs the C. elegans viability qHTS (AID 1745854). Further: potency means the concentration at half of the fitted maximal effect. The essentials: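 Cytotoxicity counter-screen to a worm viability qHTS: CellTiter-Glo luminescence read 10 min after reagent addition. Compounds (final up to 41.7 uM, a 1:5 dilution series) incubated 24 hr at 37C with 1,500 HEK293 cells per well; digitonin control.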

Assay [7] concerns the target Cytochrome P450 2C9 (Homo sapiens) (UniProt P11712). Put plainly: Cytochrome P450 family 2 subfamily C member 9 (CYP2C9) small molecule antagonists: luciferase biochemical (cell-free) qHTS assay (AID 1645842; active means well fitted curve in the direction sought with a large enough effect in the repeat runs; an effect the other way counts as inactive or inconclusive; further: nearly all actives have a fitted effect of over 55% in size). The essentials:
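P450-Glo CYP2C9 system: proluciferin substrate with enzyme in mix containing 0.4% BSA, 10 min at room temperature, then NADPH regeneration solution added and incubated 1 h at 37C. Detection reagent stopped reaction; luminescence read after 20 min as RLU.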

Assay [8] in a line: NCATS anti-infectives library activity on the primary C. elegans qHTS viability assay (AID 1745855; calls by dose curve). Conditions: C. elegans worm area imaging, day 7; at 41.8 µM (top of the series). The essentials: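 GFP read-out by 488 nm laser cytometry at day 0, 3 and 7, gated on object perimeter, area and peak intensity, scored viability of PE254-GFP-FLuc worms exposed to compound in S medium with bacterial capsules at 21 °C.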

Assay [9] in a line: A High-Content qHTS Against Drug Library for the Identification of Small Molecules that Inhibit DYT1 Early Onset Primary Dystonia-Associated Cell Pathology (AID 1645839; calls by dose curve). The essentials: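 Cells were seeded and left for 24 h, then dosed with compound alongside tetracycline induction of mutant EGFP-TorsinA. They were incubated for 48 h, fixed in 4% paraformaldehyde, permeabilized and imaged for mislocalization (%pathology) and cell count.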

In assay [10] the target is Rap guanine nucleotide exchange factor 3 (Homo sapiens) (UniProt O95398). Put plainly: Confirmatory qHTS for antagonist of cAMP-regulated guanine nucleotide exchange factor 3 (EPAC1) (AID 1645880). Further: nearly all actives have a fitted effect of over 55% in size. The essentials:
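Released BODIPY-GDP fluoresces less than Rap1-bound BODIPY-GDP; the signal is followed at 480/540 nm at 5-min intervals over 30 min, after 5 min at room temperature. Reactions contain 100 nM EPAC1, 250 nM RAP1B-BODIPY-GDP and 50 uM GDP; results are normalized to ATA and DMSO.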

The target is the same in assay [11]. The assay can be described thus: Confirmatory qHTS for agonist of cAMP-regulated guanine nucleotide exchange factor 3 (EPAC1) (AID 1645881).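 Further: EPAC1 catalysed release of BODIPY-GDP from Rap1B seen as fluorescence loss; nearly all actives have a fitted effect of over 75% in size.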
Assay [12] has as its target Rap guanine nucleotide exchange factor 4 (Homo sapiens) (UniProt Q8WZA2). Put plainly: Confirmatory qHTS for agonist of cAMP-regulated guanine nucleotide exchange factor 4 (EPAC2) (AID 1645884).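 Further: nucleotide exchange releases bodipy-GDP from Rap1 and this lowers its fluorescence; nearly all actives have a fitted effect of over 65% in size.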
Assay [13] shares this target. Put plainly: Confirmatory qHTS for antagonist of cAMP-regulated guanine nucleotide exchange factor 4 (EPAC2) (AID 1645885). Further: nearly all actives have a fitted effect of over 25% in size.
Another assay addresses Papain (Carica papaya) (UniProt P00784). The assay can be described thus: Primary qHTS assay for inhibitors of the protease papain (AID 1645873).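 Further: papain turnover of Z-FR-AMC read as the AMC fluorescence gain over 10 min.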 Further: potency means the concentration at half of the fitted maximal effect.

Structures are written as SMILES. Where “and” joins values, the source holds several entries; their conditions need not be identical. Equal entries are not always repeated. Records with an inconclusive call do not appear. Where a structure was tested more than once in an assay, its records may differ in their call. Calls of active or inactive are those of the source. Unless noted, the call rests on the fitted dose curve; in most records, active means well fitted curve in the direction sought with a large enough effect; inconclusive means small, poorly fitted or top-dose-only effect, or another doubt; inactive means no such curve, though single readings can be large; an effect the other way counts as inactive or inconclusive.

Chain of Papain (Carica papaya) (P00784 whole entry, looked up): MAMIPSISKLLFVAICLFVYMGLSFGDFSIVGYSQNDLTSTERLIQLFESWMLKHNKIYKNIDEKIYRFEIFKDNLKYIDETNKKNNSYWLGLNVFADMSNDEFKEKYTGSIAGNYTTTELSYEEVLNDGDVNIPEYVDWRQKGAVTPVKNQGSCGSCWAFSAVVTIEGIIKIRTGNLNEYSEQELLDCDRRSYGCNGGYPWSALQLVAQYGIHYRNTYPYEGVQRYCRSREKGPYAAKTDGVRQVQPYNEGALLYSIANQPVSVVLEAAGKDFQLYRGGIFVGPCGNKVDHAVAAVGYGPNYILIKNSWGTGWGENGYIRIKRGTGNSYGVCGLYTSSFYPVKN
Chain of Cytochrome P450 2C9 (Homo sapiens) (P11712 whole entry, looked up): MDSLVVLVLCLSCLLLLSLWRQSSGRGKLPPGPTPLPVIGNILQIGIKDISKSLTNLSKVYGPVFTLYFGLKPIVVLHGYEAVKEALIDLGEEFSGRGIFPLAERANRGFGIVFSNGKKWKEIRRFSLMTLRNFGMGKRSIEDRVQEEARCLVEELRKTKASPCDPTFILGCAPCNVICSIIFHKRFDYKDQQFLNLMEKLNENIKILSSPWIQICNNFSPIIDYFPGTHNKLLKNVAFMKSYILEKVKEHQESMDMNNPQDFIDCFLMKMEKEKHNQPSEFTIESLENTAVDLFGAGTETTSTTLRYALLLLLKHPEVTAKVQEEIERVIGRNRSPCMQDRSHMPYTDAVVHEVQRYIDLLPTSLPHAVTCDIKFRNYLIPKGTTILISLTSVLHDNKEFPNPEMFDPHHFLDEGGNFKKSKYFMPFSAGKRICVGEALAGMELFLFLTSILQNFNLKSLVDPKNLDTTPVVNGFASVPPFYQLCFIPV
Chain of Cytochrome P450 2D6 (Homo sapiens) (P10635 whole entry, looked up): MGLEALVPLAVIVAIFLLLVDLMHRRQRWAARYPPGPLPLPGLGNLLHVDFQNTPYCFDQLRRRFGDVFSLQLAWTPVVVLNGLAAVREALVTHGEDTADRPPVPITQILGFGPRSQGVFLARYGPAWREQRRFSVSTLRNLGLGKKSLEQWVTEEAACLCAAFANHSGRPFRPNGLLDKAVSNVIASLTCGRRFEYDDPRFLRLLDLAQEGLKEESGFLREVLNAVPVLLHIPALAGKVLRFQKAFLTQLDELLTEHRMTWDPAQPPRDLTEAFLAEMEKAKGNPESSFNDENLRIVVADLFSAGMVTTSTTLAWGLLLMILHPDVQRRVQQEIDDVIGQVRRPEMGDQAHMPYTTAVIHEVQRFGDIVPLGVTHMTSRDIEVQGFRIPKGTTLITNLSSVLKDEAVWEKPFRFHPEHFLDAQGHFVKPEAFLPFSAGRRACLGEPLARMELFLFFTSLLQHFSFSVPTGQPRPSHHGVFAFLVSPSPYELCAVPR
Chain of Rap guanine nucleotide exchange factor 3 (Homo sapiens) (O95398 whole entry, looked up): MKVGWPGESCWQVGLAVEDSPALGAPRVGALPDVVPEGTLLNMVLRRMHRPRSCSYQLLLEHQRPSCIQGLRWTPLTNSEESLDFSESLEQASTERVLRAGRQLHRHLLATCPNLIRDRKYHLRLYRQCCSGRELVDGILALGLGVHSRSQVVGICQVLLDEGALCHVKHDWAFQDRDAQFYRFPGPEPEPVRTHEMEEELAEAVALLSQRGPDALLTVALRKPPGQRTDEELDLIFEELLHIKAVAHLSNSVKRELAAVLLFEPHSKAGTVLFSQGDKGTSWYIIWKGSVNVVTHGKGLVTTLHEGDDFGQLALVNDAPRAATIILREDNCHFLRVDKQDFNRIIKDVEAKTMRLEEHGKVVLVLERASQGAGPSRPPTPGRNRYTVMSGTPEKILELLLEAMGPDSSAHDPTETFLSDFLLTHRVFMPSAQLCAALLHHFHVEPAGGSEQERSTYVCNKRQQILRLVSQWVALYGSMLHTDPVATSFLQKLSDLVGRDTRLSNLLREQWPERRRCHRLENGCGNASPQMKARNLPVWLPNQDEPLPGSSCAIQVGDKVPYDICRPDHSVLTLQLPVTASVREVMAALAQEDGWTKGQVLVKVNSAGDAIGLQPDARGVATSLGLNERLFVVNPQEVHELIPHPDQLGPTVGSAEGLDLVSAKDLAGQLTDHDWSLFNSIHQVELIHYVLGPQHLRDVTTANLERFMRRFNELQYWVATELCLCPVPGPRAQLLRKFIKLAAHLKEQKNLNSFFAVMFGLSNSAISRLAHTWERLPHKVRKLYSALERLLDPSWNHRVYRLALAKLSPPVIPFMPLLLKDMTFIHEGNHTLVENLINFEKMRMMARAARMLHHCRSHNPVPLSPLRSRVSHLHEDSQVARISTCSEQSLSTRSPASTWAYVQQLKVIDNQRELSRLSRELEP
Chain of Rap guanine nucleotide exchange factor 4 (Homo sapiens) (Q8WZA2 whole entry, looked up): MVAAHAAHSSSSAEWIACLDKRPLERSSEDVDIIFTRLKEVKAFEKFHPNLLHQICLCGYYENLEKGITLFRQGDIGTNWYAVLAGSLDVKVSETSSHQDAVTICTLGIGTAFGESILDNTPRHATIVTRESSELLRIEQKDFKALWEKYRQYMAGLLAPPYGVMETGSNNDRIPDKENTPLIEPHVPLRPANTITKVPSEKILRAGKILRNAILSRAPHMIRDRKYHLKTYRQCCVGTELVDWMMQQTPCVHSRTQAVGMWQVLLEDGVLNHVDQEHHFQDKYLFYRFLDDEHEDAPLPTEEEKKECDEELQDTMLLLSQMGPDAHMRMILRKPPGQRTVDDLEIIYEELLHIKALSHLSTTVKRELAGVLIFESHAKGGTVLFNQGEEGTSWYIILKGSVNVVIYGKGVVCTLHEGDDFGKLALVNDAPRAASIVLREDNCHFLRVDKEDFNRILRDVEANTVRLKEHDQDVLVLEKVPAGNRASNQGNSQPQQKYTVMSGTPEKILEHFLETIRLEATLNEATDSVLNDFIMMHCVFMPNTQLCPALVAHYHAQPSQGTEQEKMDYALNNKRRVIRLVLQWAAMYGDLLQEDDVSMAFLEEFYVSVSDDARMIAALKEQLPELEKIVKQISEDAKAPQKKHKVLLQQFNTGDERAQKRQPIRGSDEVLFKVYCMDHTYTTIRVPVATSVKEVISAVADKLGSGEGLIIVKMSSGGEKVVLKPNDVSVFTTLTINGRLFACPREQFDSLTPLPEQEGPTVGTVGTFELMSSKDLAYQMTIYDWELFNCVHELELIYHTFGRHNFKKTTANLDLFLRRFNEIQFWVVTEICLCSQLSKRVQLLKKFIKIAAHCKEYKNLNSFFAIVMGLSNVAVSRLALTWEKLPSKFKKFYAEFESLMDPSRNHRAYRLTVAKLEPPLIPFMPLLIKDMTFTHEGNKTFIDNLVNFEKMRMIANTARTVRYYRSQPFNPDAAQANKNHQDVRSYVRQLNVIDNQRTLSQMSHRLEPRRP
Chain of N-terminal Xaa-Pro-Lys N-methyltransferase 1 (Homo sapiens) (Q9BV86 whole entry, looked up): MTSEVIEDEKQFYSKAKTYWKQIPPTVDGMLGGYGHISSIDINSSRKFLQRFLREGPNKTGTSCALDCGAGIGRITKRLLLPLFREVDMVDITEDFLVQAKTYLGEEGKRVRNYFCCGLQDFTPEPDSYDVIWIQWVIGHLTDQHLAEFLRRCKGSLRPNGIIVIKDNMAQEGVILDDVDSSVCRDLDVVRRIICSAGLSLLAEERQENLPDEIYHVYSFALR

As for `Nc1nc(=S)c2[nH]cnc2[nH]1`, the Potency entry in assay [1], in assay [2] and in [3] was “inactive” throughout. In addition, the Potency in assay [4] is 750 nM (active) and 833 nM (active); in assay [5], 1.06 µM (active) and 742 nM (active); in [6], 3.55 µM (active).

Consider `COc1ccc(C(=O)CC(=O)c2ccc(C(C)(C)C)cc2)cc1`, for which the Potency entry in assay [1], in assay [2] and in assay [4] was “inactive” each time.

Regarding `CCn1cc(C(=O)O)c(=O)c2cc(F)c(N3CCNCC3)cc21`, the Potency result in [1], in assay [2], in [7], in assay [4] and in assay [5] was “inactive” throughout.

With `COc1cc(NS(=O)(=O)c2ccc(N)cc2)nc(OC)n1`, the Potency result in assay [1], in assay [2], in [4] and in [5] was “inactive” each time.

As for `CC1=CC(=O)c2ccccc2C1=O`, in assay [1], the Potency entry was “inactive”. The Potency in assay [2] is 15.5 µM (active); in assay [4] it was 31.6 µM (active) and inactive.

For the compound `C[C@@H](CN1CC(=O)NC(=O)C1)N1CC(=O)NC(=O)C1`, the Potency result in [1] and in assay [2] was “inactive” throughout. In addition, the Potency in assay [4] is 16.8 µM (active) and 5.25 µM (active); in [5], 8.33 µM (active).

As for `COc1ccccc1OCC(O)COC(N)=O` (stereo not drawn), the Potency entry in assay [1], in assay [2], in assay [7], in assay [4] and in [6] was “inactive” each time. In addition, the compound was called inactive in assay [8].

On to `COc1ncnc(NS(=O)(=O)c2ccc(N)cc2)c1OC`, for which the Potency result in [1], in assay [2], in [4] and in assay [5] was “inactive” throughout.

Regarding `C#CCN[C@@H]1CCc2ccccc21`, the Potency result in [1], in assay [7] and in [4] was “inactive” in each case.

Regarding `CN(C)CCc1c[nH]c2ccc(C[C@H]3COC(=O)N3)cc12`, the Potency result in assay [9], in [2], in [7] and in assay [4] was “inactive” throughout. For the same compound, the compound was called inactive in assay [10], in assay [11], in [12] and in assay [13].

Consider `O=C(O)C1CCCN(CCC=C(c2ccccc2)c2ccccc2)C1` (stereo not drawn), for which the Potency entry (in assay [1]; in the assay with Papain (Carica papaya); in assay [4]; in assay [5]) was “inactive” in each case.

On to `O=S(=O)(c1cccc2cnccc12)N1CCCNCC1`, for which the Potency result in assay [4] and in [6] was “inactive” each time.

As for `CS(=O)(=O)c1ccc([C@@H](O)[C@@H](CO)NC(=O)C(Cl)Cl)cc1`, the Potency result in assay [1] and in [4] was “inactive” each time.

For `O=C(O)c1cn(C2CC2)c2cc(N3CCNCC3)c(F)cc2c1=O`, the Potency result in [9] is “inactive”.

Take `CCCCS(=N)(=O)CCC(N)C(=O)O` (stereo not drawn): the Potency result (in assay [1]; with Papain (Carica papaya); in assay [4]; in [5]) was “inactive” each time.

`COc1cc2nc(N3CCCN(C)CC3)nc(NC3CCN(Cc4ccccc4)CC3)c2cc1OC`: in [1], the Potency entry is “inactive”. The figures for the Potency (in the assay with Papain (Carica papaya); in assay [4]; in assay [5]) were 25.1 µM (active), 4.17 µM (active) and 2.63 µM (active), respectively.

On to `NCCCC(O)(P(=O)(O)O)P(=O)(O)O`, for which the Potency result in assay [9] is “inactive”.

In the case of `OCc1ccc(-c2nn(Cc3ccccc3)c3ccccc23)o1`, in [1], the Potency entry is “inactive”. Besides, the Potency with Papain (Carica papaya) is 25.1 µM (active); in assay [4] it was 3.72 µM (active); in assay [5], 4.17 µM (active).
